SMILES strings stand for the structures. The panel holds about 79,000 compounds, 15% with a hit somewhere; the sample as a whole holds those more often. Unmarked numbers belong to inactive results. The source made the active and inactive calls. Rule as the data show it: active = growth inhibition above about 70%; inactive = the rest.

Test [1] in a line: NCI Yeast Anticancer Drug Screen. Data for the rad50 strain (AID 155).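 Also: 0% = growth of vehicle-only cultures of the same strain.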 The settings on record: S. cerevisiae rad50 strain growth inhibition, stronger effect = higher value. The procedure, abridged: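 Yeast carrying a defined DNA repair defect were exposed to test compounds, and growth was compared with vehicle-treated controls to give percent inhibition.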
Test [2] can be described thus: NCI Yeast Anticancer Drug Screen. Data for the mec2-1 strain (AID 157). The settings on record: S. cerevisiae mec2-1 strain, stronger effect = higher value. In a few lines:
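Each compound was tested on mec2-1 yeast, a strain altered in DNA damage repair or cell cycle control. Growth inhibition is reported relative to vehicle.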

A short description of test [3]: NCI Yeast Anticancer Drug Screen. Data for the sgs1 mgt1 strain (AID 161).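 Also: 0% = growth of cultures given vehicle only.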 The settings on record: S. cerevisiae sgs1 mgt1 strain, stronger effect = higher value. In a few lines:
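Read-out: growth inhibition vs vehicle controls. Cells: mutant yeast strain deficient in DNA damage repair.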

Test [4] is described as follows: NCI Yeast Anticancer Drug Screen. Data for the cln2 rad14 strain (AID 165).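 Also: 0% = growth equal to vehicle treated cultures.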 The settings on record: S. cerevisiae cln2 rad14 strain, stronger effect = higher value. The procedure, abridged: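 Test compounds were added to cln2 rad14 yeast cultures; inhibition of growth was then determined by comparison with vehicle treatment.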
The nature of test [5]: NCI Yeast Anticancer Drug Screen. Data for the bub3 strain (AID 167). The settings on record: S. cerevisiae bub3 mutant strain, stronger effect = higher value. The procedure, abridged:
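Compounds were applied to a genetically altered yeast strain carrying a cell-cycle control defect. Growth inhibition was scored against vehicle-treated controls.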

Test [6] in a line: NCI Yeast Anticancer Drug Screen. Data for the mlh1 rad18 strain (AID 175). The settings on record: S. cerevisiae mlh1 rad18 strain growth inhibition, stronger effect = higher value. In a few lines:
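Inhibition values reflect reduced growth of mutant yeast versus vehicle-treated controls following compound exposure; the mutations affect DNA damage repair.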

[7] abbreviates: at 5.0 µM (retest, dose inferred, filed as 0.5).
The mark [8] stands for this setting: at 50.0 µM (retest, dose inferred, filed as 5.0).

For `O=S(=O)(Nc1ccccc1-c1ccc(Cl)cc1)c1ccccc1`, the growth inhibition in test [1] (setting [7]) was -6%; in test [1] (setting [8]), 14%; in test [1] (at 50.0 µM) it was 98.9% (active); in test [2] (setting [7]), -8%; in test [2] (setting [8]), 8%; in test [2] (at 50.0 µM), 52.9%. Moreover, the growth inhibition was -7% in test [3] (setting [7]); -56% in test [3] (setting [8]); 97.5% (active) in test [3] (at 50.0 µM); -12% in test [4] (setting [7]); 95% (active) in test [4] (setting [8]); 98% (active) in test [4] (at 50.0 µM). The growth inhibition was 2% in test [5] (setting [7]); 91% (active) in test [5] (setting [8]); 54.9% in test [5] (at 50.0 µM); -8% in test [6] (setting [7]); 57% in test [6] (setting [8]); 73.7% (active) in test [6] (at 50.0 µM).
As to `Clc1cc(Cl)c2c(c1)nc(Cl)c1cc(Cl)ccc12`, the growth inhibition in test [1] (setting [7]) was -13%; in test [1] (setting [8]) it was 1%; in test [1] (at 50.0 µM), 97% (active); in test [2] (setting [7]) it was -13%; in test [2] (setting [8]), 7%; in test [2] (at 50.0 µM), 99% (active). Besides, the growth inhibition in test [3] (setting [7]) was -5%; in test [3] (setting [8]), 1%; in test [3] (at 50.0 µM), 97.6% (active); in test [4] (setting [7]), -1%; in test [4] (setting [8]), 2%; in test [4] (at 50.0 µM), 98.5% (active). Also, the growth inhibition was -5% in test [5] (setting [7]); 1% in test [5] (setting [8]); 98.7% (active) in test [5] (at 50.0 µM); -14% in test [6] (setting [7]); -20% in test [6] (setting [8]); 98.6% (active) in test [6] (at 50.0 µM).
Consider `C=C(CSCCCCCCCCCCCC)C(=O)O`, for which the growth inhibition was 98% (active) in test [1] (setting [7]); 97% (active) in test [1] (setting [8]); 98.5% (active) in test [1] (at 50.0 µM); 99% (active) in test [2] (setting [7]); 98% (active) in test [2] (setting [8]); 98.9% (active) in test [2] (at 50.0 µM). Further, the growth inhibition in test [3] (setting [7]) was 98% (active); in test [3] (setting [8]) it was 97% (active); in test [3] (at 50.0 µM), 98.5% (active); in test [4] (setting [7]), 98% (active); in test [4] (setting [8]) it was 96% (active); in test [4] (at 50.0 µM) it was 94.3% (active). Further, the growth inhibition in test [5] (setting [7]) is 98% (active); in test [5] (setting [8]) it was 96% (active); in test [5] (at 50.0 µM), 99.3% (active); in test [6] (setting [7]), 99% (active); in test [6] (setting [8]), 97% (active); in test [6] (at 50.0 µM), 96.7% (active).
As to `CCCCOC(c1ccccc1)N1CCCCC1` (stereo not given), the growth inhibition in test [1] (setting [7]) is 0%; in test [1] (setting [8]), 6%; in test [1] (at 50.0 µM) it was 28.8%; in test [2] (setting [7]), 0%; in test [2] (setting [8]) it was 11%; in test [2] (at 50.0 µM), -10.7%. For the same compound, the growth inhibition was -3% in test [3] (setting [7]); 6% in test [3] (setting [8]); 35.8% in test [3] (at 50.0 µM); -3% in test [4] (setting [7]); -12% in test [4] (setting [8]); -13.6% in test [4] (at 50.0 µM). Moreover, the growth inhibition is -4% in test [5] (setting [7]); -4% in test [5] (setting [8]); 4.15% in test [5] (at 50.0 µM); -4% in test [6] (setting [7]); -3% in test [6] (setting [8]); 7.35% in test [6] (at 50.0 µM).
For `Cc1cc(=O)n(-c2cc3cccccc-3n2)[nH]1`, the growth inhibition in test [1] (setting [7]) is -9%; in test [1] (setting [8]), 96% (active); in test [1] (at 50.0 µM), 96.8% (active); in test [2] (setting [7]), 2%; in test [2] (setting [8]), 97% (active); in test [2] (at 50.0 µM) it was 71.6% (active). Besides, the growth inhibition in test [3] (setting [7]) is 2%; in test [3] (setting [8]) it was 98% (active); in test [3] (at 50.0 µM), 97.8% (active); in test [4] (setting [7]), -11%; in test [4] (setting [8]) it was 98% (active); in test [4] (at 50.0 µM), 70.3% (active). Moreover, the growth inhibition was -1% in test [5] (setting [7]); 95% (active) in test [5] (setting [8]); 86.2% (active) in test [5] (at 50.0 µM); -1% in test [6] (setting [7]); 98% (active) in test [6] (setting [8]); 96.2% (active) in test [6] (at 50.0 µM).
`CCCCCCCCCCN(CCCCCCCCCC)CC(O)c1cc(-c2ccccc2)nc2ccccc12` (stereo not given): the growth inhibition was -1% in test [1] (setting [7]); 74% (active) in test [1] (setting [8]); 36.2% in test [1] (at 50.0 µM); -2% in test [2] (setting [7]); 34% in test [2] (setting [8]); 21.9% in test [2] (at 50.0 µM). The growth inhibition in test [3] (setting [7]) is -22%; in test [3] (setting [8]), 93% (active); in test [3] (at 50.0 µM) it was 38.8%; in test [4] (setting [7]), 0%; in test [4] (setting [8]), 26%; in test [4] (at 50.0 µM) it was -18.1%. In addition, the growth inhibition in test [5] (setting [7]) is 0%; in test [5] (setting [8]), 58%; in test [5] (at 50.0 µM) it was 26.9%; in test [6] (setting [7]) it was 4%; in test [6] (setting [8]), 57%; in test [6] (at 50.0 µM) it was 55%.
For `C#CCCCCCOC(=O)c1cc([N+](=O)[O-])cc([N+](=O)[O-])c1`, the growth inhibition in test [1] (setting [7]) is 97% (active); in test [1] (setting [8]), 99% (active); in test [1] (at 50.0 µM), 98.5% (active); in test [2] (setting [7]) it was 99% (active); in test [2] (setting [8]) it was 99% (active); in test [2] (at 50.0 µM), 99% (active). Further, the growth inhibition in test [3] (setting [7]) is 99% (active); in test [3] (setting [8]), 99% (active); in test [3] (at 50.0 µM) it was 99% (active); in test [4] (setting [7]), 95% (active); in test [4] (setting [8]), 98% (active); in test [4] (at 50.0 µM) it was 98.1% (active). Moreover, the growth inhibition in test [5] (setting [7]) was 98% (active); in test [5] (setting [8]), 99% (active); in test [5] (at 50.0 µM), 99.2% (active); in test [6] (setting [7]), 99% (active); in test [6] (setting [8]) it was 99% (active); in test [6] (at 50.0 µM), 98% (active).
For the compound `CCOC(=O)CC(O)(CCc1ccccc1)c1ccccc1` (stereo not given), the growth inhibition in test [1] (setting [7]) is -5%; in test [1] (setting [8]) it was 6%; in test [1] (at 50.0 µM), 25.4%; in test [2] (setting [7]), 1%; in test [2] (setting [8]), 2%; in test [2] (at 50.0 µM), 54.8%. The growth inhibition in test [3] (setting [7]) was -14%; in test [3] (setting [8]) it was 22%; in test [3] (at 50.0 µM), -2.1%; in test [4] (setting [7]) it was -1%; in test [4] (setting [8]) it was -14%; in test [4] (at 50.0 µM) it was -18.2%. Besides, the growth inhibition is 14% in test [5] (setting [7]); 40% in test [5] (setting [8]); 21.1% in test [5] (at 50.0 µM); -1% in test [6] (setting [7]); 45% in test [6] (setting [8]); 9.95% in test [6] (at 50.0 µM).
Regarding `O=[N+]([O-])C(=C(Nc1ccccc1)Nc1ccccc1)C(Cl)=C(Cl)Cl`, the growth inhibition in test [1] (setting [7]) was 97% (active); in test [1] (setting [8]), 100% (active); in test [1] (at 50.0 µM) it was 89.2% (active); in test [2] (setting [7]), 98% (active); in test [2] (setting [8]), 100% (active); in test [2] (at 50.0 µM) it was 93% (active). Also, the growth inhibition in test [3] (setting [7]) was 92% (active); in test [3] (setting [8]) it was 99% (active); in test [3] (at 50.0 µM) it was 89.2% (active); in test [4] (setting [7]) it was 91% (active); in test [4] (setting [8]), 100% (active); in test [4] (at 50.0 µM), 90.7% (active). In addition, the growth inhibition in test [5] (setting [7]) was 94% (active); in test [5] (setting [8]), 100% (active); in test [5] (at 50.0 µM) it was 91.5% (active); in test [6] (setting [7]), 99% (active); in test [6] (setting [8]), 100% (active); in test [6] (at 50.0 µM) it was 85.7% (active).
Turning to `O=[N+]([O-])/C(C(Cl)=C(Cl)Cl)=C(/Cl)SCc1ccccc1`, the growth inhibition in test [1] (setting [7]) was 100% (active); in test [1] (setting [8]), 99% (active); in test [1] (at 50.0 µM), 89.8% (active); in test [2] (setting [7]), 100% (active); in test [2] (setting [8]), 99% (active); in test [2] (at 50.0 µM), 93.4% (active). Besides, the growth inhibition was 99% (active) in test [3] (setting [7]); 99% (active) in test [3] (setting [8]); 90.1% (active) in test [3] (at 50.0 µM); 99% (active) in test [4] (setting [7]); 99% (active) in test [4] (setting [8]); 91.5% (active) in test [4] (at 50.0 µM). For the same compound, the growth inhibition is 99% (active) in test [5] (setting [7]); 99% (active) in test [5] (setting [8]); 91.5% (active) in test [5] (at 50.0 µM); 99% (active) in test [6] (setting [7]); 99% (active) in test [6] (setting [8]); 86.2% (active) in test [6] (at 50.0 µM).

Source of the values: PubChem BioAssay (NCI).
